Wee1 degr inh – human Wee1 degradation inhibition, primary screen | P30291 | reporter increase, % at 5 µM | HeLa Luc-Wee1K328M stability, luciferase luminescence; 100% = proteasome inhibitor MG132 effect | AID 1321 | hit rate 1.2% among 220,000;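 active = activation above the mean of all tested compounds plus 3 SD, set per screening run, cut at about 8.8% in these data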;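 also: cells exposed to compound for 20 h before luminescence read; 0% = DMSO alone and 100% = MG132 at 30 µM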
Target sequence (P30291 whole entry K328M): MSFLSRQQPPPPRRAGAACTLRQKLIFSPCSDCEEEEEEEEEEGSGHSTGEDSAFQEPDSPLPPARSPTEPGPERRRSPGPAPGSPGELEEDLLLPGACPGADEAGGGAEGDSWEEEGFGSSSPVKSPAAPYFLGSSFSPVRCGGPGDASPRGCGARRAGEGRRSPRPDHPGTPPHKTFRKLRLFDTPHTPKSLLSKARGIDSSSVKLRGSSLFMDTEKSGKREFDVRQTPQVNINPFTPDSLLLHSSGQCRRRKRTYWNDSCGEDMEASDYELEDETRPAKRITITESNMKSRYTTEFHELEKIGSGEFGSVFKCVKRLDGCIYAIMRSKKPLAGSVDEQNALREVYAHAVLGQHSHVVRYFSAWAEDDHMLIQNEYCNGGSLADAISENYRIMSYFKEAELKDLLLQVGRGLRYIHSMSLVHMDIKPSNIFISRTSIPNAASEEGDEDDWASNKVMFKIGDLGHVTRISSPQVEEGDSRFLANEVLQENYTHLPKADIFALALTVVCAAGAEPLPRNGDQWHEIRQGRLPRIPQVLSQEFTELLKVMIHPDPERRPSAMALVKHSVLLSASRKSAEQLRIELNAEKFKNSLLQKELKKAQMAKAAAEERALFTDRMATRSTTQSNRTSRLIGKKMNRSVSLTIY
DAX1 inh-1 – blocks DAX1 repression of SF-1 activated StAR promoter. HEK293T StAR-luciferase reporter, SF-1/DAX-1 repression relief. AID 652010. inhibition, % at 6.8 µM. hit rate 1.1% among 370,000;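 active = inhibition above the mean over all tested compounds plus 3 SD, cut at about 3.6% in these data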;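 also: 0% = DAX-1 cells with DMSO and 100% = cells lacking DAX-1 with DMSO; higher inhibition means more luminescence from relief of DAX-1 repression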
ssDAF-12 act – activators of S. stercoralis DAF-12 nuclear receptor; HEK293 ssDAF-12/GRIP1 lit1-tk-luc reporter, luminescence; % of 3 µM dafachronic acid response; hit rate 1% among 370,000; activation, % at 6.8 µM;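 active = activation above the mean over all tested compounds plus 3 SD, cut at about 0.9% in these data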;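 also: 0% = DMSO-only wells and 100% = 3 µM delta7-dafachronic acid wells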
DAX1 inh-2 – inhibits human nuclear receptor DAX1 | hit rate 0.99% among 340,000 | inhibition, % at 6.75 µM | AID 504766 | HEK293 Gal4-DAX1 luciferase reporter, luminescence;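 active = inhibition above the mean over all tested compounds plus 3 SD, cut at about 4.2% in these data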;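 also: 0% = DAX1-transfected cells with DMSO and 100% = empty-vector control cells with DMSO; inhibition shows as a rise in luminescence from relieved DAX1 repression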
hcDAF12 agonist – H. contortus DAF-12 activation, primary screen. HEK293 hcDAF-12 lit1-tk-luc reporter, luminescence; 0% DMSO, 100% Δ7-dafachronic acid. activation, % at 6.8 µM. AID 652067. hit rate 1.4% among 370,000;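 active = activation above the mean of all tested compounds plus 3 SD, cut at about 5.5% in these data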;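 also: 100% = response to 3 µM Δ7-dafachronic acid high control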
hgDAF12 agonist – agonists of H. glycines DAF-12 nuclear receptor. hit rate 1.8% among 370,000. activation, % at 6.8 µM. AID 687014. HEK293 GAL4-hgDAF12 UAS-luciferase reporter, agonist luminescence; normalized to butyrate control;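 active = activation above a cutoff set at the mean of all screened compounds plus 3 SD, cut at about 10% in these data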;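 also: 0% = DMSO wells and 100% = sodium butyrate wells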
* = called active by the depositor; / = no result shown. The list is not random: actives were taken first. Their share in the collection is about 4.6%.

SMILES	Wee1 degr inh	DAX1 inh-1	ssDAF-12 act	DAX1 inh-2	hcDAF12 agonist	hgDAF12 agonist
Cc1nc2ccc(NC(=O)c3ccc(Cl)s3)cc2s1	4	4.1*	0	4.9*	0	9
Cc1ccccc1N=C1Nc2ccccc2CS1	-4	0	0	1	2	11*
O=C(Nc1nc2ccc([N+](=O)[O-])cc2s1)c1c(F)cccc1F	-2	0	-1	0	-1	-1
CN(Cc1ccccc1)C(=O)C1(C)CCN1C(=O)Cc1ccc(Cl)cc1Cl (centres undefined)	/	-2	-1	/	-2	-2
C=CCc1c(N(CC)CC)nc(C)[nH]c1=O	9.3*	0	-1	3	-1	2
O=C(CC1Sc2ccccc2NC1=O)Nc1cccnc1 (centres undefined)	5	1	-1	2	0	-4
O=C(CNC(=O)N1CC(=O)Nc2ccccc21)Nc1ccccc1F	/	0	1.0*	0	3	4
Cc1ccc(CN2CCCCC(NC(=O)c3cccc([N+](=O)[O-])c3)C2=O)cc1 (centres undefined)	/	-2	-1	/	-2	-2
Cc1cccc(NC(=O)/C=C/c2cccs2)n1	2	3	0	1	6.2*	13*
C[C@@H]1CN([C@@H](C)CO)C(=O)c2cc(-c3ccccc3F)cnc2O[C@H]1CN(C)Cc1cccc(F)c1	/	-1	-1	1	0	-1
CC(C)N(CCn1cnc2c([nH]c3ccccc32)c1=O)C(C)C	7	1	0	0	6.1*	3
O=C(O)CNc1nc(-c2ccccc2)nc2c1oc1ccccc12	-2	-1	0	2	4	4
Cc1ccc(/C=N/Nc2nc3ccccc3[nH]2)s1	4	3	1	0	6.1*	10
O=C(N/N=C/c1cc(Cl)ccc1O)c1ccccc1Br	-1	0	1.5*	-2	-3	-4
Cc1cc(-c2ccccc2)nc(-c2ccccc2)c1C	1	0	-1	-1	-2	1
Cc1ccn2c(NC3CCCCC3)c(C)nc2c1	-2	-1	-1	5.1*	0	1
CCOC(=O)CSc1nc2cccnc2n1C	-2	0	-1	-1	-1	-1
Cc1c(NC(=O)COC(=O)CCC(=O)c2ccc(Cl)cc2)c(=O)n(-c2ccccc2)n1C	9.4*	0	-1	-1	-1	3
O=C(Nc1ccc2c(c1)OCCO2)c1ccco1	2	3	0	2	1	4
O=S1(=O)CC(N2CCC(Cc3ccccc3)CC2)CN1C1CCCC1 (centres undefined)	/	-2	-1	/	2	-1
Cc1ccc(-c2[nH]c3ccccc3c2SCCNC(=O)c2cc3ccccc3oc2=O)cc1	1	0	0	-1	6.5*	3
Cc1ccc(C(=O)N/N=C/c2c[nH]c3ccccc23)o1	/	0	0	0	6.4*	7
C[n+]1c(/C=C/c2ccc(O)cc2)ccc2ccccc21	/	1	-1	0	5	10
Cc1ccc([C@H]2C[C@H](n3cc(C4CC4)nn3)[C@@H](O)CN2CC2CCCCC2)cc1	/	-1	-1	1	0	1
Clc1ccc(OCc2nc(-c3ccncc3)no2)c(Cl)c1	-2	3	1	2	6.1*	12*
SMILES	Wee1 degr inh	DAX1 inh-1	ssDAF-12 act	DAX1 inh-2	hcDAF12 agonist	hgDAF12 agonist
NC(=S)N/N=C/c1ccc(-c2cccc([N+](=O)[O-])c2)o1	-1	-1	-1	-1	-2	-1
O=C(C[C@H]1C/C=C\CC[C@H](Cc2ccc(F)cc2)C(=O)OC[C@@H]2CCCN2C1=O)N[C@H](CO)Cc1ccccc1	/	0	-1	1	-2	-1
CN1OC[C@@H]2CN(S(=O)(=O)c3ccccc3)[C@H](c3ccccc3Br)C[C@@H]21	/	1	-1	/	-2	5
COc1ccc(NC(=O)CCC(=O)c2cccs2)c(OC)c1	/	/	/	3	/	/
C/C(=N\NC(=O)c1ccc(N/N=C(\C)c2ccncc2)cc1)c1ccncc1	-3	0	-2	2	-1	5
C=C1[C@@H]2CC[C@H]3[C@]4(C)[C@@H](O)CC[C@@](C)(C(=O)OC)[C@H]4C[C@H](O)[C@]3(C2)[C@H]1O	/	-1	-1	/	1	-2
Cc1ccc(-c2cnn(-c3ccccc3)c2N)cc1	/	3	0	0	5	16*
Brc1ccccc1CN1CCN(Cc2c[nH]c3ccccc23)CC1	/	-1	-1	/	4	-1
O=C(c1ccco1)N1CC2(CC(c3ccc(Cl)cc3)=NO2)CN1Cc1ccc(Br)cc1 (centres undefined)	/	1	-1	2	0	1
CC(C)NC(=O)N[C@@H]1C[C@@H]2O[C@@H](CO)CC[C@@H]2O[C@@H]1CCc1ccc(-c2ccccc2F)cc1	/	-1	-1	/	-3	3
COc1cc2oc(=O)ccc2cc1-c1c(OC)ccc2ccc(=O)oc12	/	1	-1	0	-3	-1
CC(C)c1ccc(NC(=O)C2CC3CCC2C3)cc1 (centres undefined)	/	1	-1	6.0*	0	9
Cc1cc(C(=O)N/N=C/c2c[nH]c3ccccc23)cs1	-2	0	1	1	4	8
Cn1c(=O)c2cc(NC(=O)CCc3cccnc3)ccc2n1Cc1ccc(F)cc1	/	-1	-1	/	-1	-1
CCOC(=O)N1CCC(n2c(SCC(=O)NCCC3=CCCCC3)nc3ccccc3c2=O)CC1	-1	-1	-2	4.4*	-4	-2
COCCCNC(=O)C[C@H]1C[C@@]2(C(=O)OC)C(=C[C@H](COCc3ccccc3)O[C@@H]2C)N(Cc2ccc(Cl)cc2Cl)C1=O	/	0	-2	/	-3	0
Cn1cc(CCNC(=O)CCc2nnc(CCCCc3ccccc3)o2)cn1	3	0	-2	-1	-2	12*
Cc1nc(N)sc1C(=O)N/N=C/c1c[nH]c2ccccc12	-1	0	-1	-1	5	11*
CN(C)S(=O)(=O)c1ccc(C(=O)Nc2nc3ccccc3[nH]2)cc1	0	3	-1	6.7*	1	8
O=C1N/C(=C/c2ccc(Br)cc2)C(O)=C1C=NCc1ccccc1	5	0	-1	0	5.6*	2
COc1cccc2c1OCC(C(=O)Nc1nccs1)=C2	/	2	0	3	4	13*
N#Cc1ccc(OC(=O)c2cnccn2)cc1	/	0	-1	-1	5	1
O=C(/C=C/c1ccccc1)NC(=O)c1ccccc1O	6	2	0	3	2	12*
Cc1ccc(-c2nc3c(c(=O)c4ccccc4n3C)c(=O)n2-c2ccc(F)cc2)cc1	3	0	0	1	5.6*	0
O=C(c1cc(COc2ccc(F)cc2Cl)on1)N1CCSCC1	/	3	-1	1	2	5

Bioassay records deposited in PubChem by The Scripps Research Institute Molecular Screening Center.
